Screening results as filed in PubChem.
In the library only some 1.6% were active in any assay of this set; here they are far more common.
KCNQ2 inh = inhibitors of rat KCNQ2 potassium channel | CHO-K1 KCNQ2, FluxOR thallium flux, 20 min; stronger effect = lower value | O88943 | 310,000 compounds, 1.1% hits | B-score at 10 µM | AID 2156;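 active means fluorescence ratio B-score at most minus 3 library SDs, with starting brightness B-score within 2 library SDs, cut at about -5.5 in these data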
Target sequence (O88943 whole entry, looked up): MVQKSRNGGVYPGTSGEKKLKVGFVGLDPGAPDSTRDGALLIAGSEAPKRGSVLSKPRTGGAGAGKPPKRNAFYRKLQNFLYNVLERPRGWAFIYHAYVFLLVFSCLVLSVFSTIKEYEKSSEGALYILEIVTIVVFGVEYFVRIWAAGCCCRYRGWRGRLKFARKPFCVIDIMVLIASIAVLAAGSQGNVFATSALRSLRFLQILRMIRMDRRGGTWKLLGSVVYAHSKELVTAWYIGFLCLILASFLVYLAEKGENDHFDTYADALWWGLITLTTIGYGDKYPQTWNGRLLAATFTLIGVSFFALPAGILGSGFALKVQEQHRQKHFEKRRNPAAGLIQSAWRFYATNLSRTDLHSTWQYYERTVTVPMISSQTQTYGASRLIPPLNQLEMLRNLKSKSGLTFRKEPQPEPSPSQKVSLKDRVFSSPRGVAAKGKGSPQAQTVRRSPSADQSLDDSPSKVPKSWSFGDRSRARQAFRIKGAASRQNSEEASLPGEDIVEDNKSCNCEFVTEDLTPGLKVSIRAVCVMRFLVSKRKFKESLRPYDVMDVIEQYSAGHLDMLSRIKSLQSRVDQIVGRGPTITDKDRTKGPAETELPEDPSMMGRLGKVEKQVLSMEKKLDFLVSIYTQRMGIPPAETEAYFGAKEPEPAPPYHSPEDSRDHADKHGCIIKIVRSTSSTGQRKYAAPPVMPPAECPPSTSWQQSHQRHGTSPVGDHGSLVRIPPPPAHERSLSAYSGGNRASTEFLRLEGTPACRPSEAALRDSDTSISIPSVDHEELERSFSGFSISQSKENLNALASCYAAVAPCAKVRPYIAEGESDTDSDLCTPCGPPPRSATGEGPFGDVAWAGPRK
KCNQ2 enhance = potentiators of rat KCNQ2 potassium channel | O88943 | B-score at 10 µM | 310,000 compounds, 0.54% hits | CHO-K1 KCNQ2, FluxOR thallium flux fluorescence; stronger effect = higher value;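 active means fluorescence ratio B-score at least 3 SD of library B-scores, with initial fluorescence B-score within 3 of them, cut at about 5.3 in these data; same plate scores as AID 2156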;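 further: B-score of peak minus minimum over baseline fluorescence ratio after K+ and Tl+ stimulus; positive B-score means potentiation of KCNQ2 with more thallium influx and brighter signal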
Kir21 confirm = confirmation of mouse Kir2.1 potassium channel inhibitors | 2,300 compounds, 41% hits | shares compounds with KCNQ2 enhance | Kir2.1-expressing cells, FluxOR thallium flux fluorescence; stronger effect = lower value | Tl flux remaining, % of negative control (stronger effect = lower value), % at 10 µM;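 active means Primary-screen hit whose thallium flux fell at least 3 control SD below untreated wells in both duplicates, with normal baseline fluorescence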;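 further: 0% = blank wells without stimulus and 100% = stimulated no-compound controls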
HEK293 ctr = counter-screen for Kir2.1 inhibitors: effect in parental HEK293 cells; 2,300 compounds, 19% hits; FluxOR thallium flux fluorescence; 0% = unstimulated blank wells; shares compounds with KCNQ2 enhance; AID 2105; FluxOR signal as % of negative control (100 = no effect), % at 10 µM;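 active means dye signal at least 3 control SD above or below untreated wells in both duplicates, raw fluorescence within 3, either direction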;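 further: percent is based on the flux ratio of peak minus minimum fluorescence over baseline F0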
CHO-K1 Tl ctr = alters thallium flux in parental CHO-K1 cells, KCNQ2 counter-screen; activity increase over 3SD of controls, % at 10 µM; AID 2282; 1,200 compounds, 43% hits; FluxOR thallium flux fluorescence; zero = vehicle mean+3SD, 100% = vehicle-minus-blank window; shares compounds with KCNQ2 enhance;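 active means signal rise of at least 3 SD above the untreated control mean, in both duplicate wells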;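 further: counter screen of KCNQ2 potentiator hits so any rise reflects channel-independent effects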
KCNQ1 pot spec = tests whether KCNQ2 potentiators also act on human KCNQ1. activation over 3SD threshold, % at 10 µM. 1,200 compounds, 28% hits. CHO KCNQ1 stable, FluxOR thallium flux fluorescence; beyond 3SD, as % of vehicle-control signal. shares compounds with KCNQ2 enhance;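 active means fluorescence ratio rise of at least 3 SD of vehicle wells above their mean, in both replicate wells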;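 further: 0% = vehicle mean plus 3 SD and 100% = vehicle minus unstimulated blank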
KCNQ2 pot conf = rat KCNQ2 channel potentiator confirmation. shares compounds with KCNQ2 enhance. CHO-KCNQ2 cells, FluxOR thallium flux fluorescence. potentiation, less the hit threshold, % at 10 µM. 1,200 compounds, 68% hits;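 active means fluorescence ratio rising 3 SD or more over the vehicle control mean in both replicates, plus primary screen hit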;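 further: peak minus minimum thallium fluorescence divided by baseline after K/Tl stimulus; 0% = vehicle mean plus 3 SD and 100% = vehicle minus unstimulated blank difference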
Kir2-1 sel = selectivity of KCNQ2 potentiators: effect on mouse Kir2.1; shares compounds with KCNQ2 enhance; HEK293 Kir2.1, FluxOR thallium flux fluorescence; activity over 3SD threshold, % at 10 µM; 1,200 compounds, 2% hits;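 active means fluorescence ratio rise of at least 3 SD above the vehicle-control mean, seen in both replicates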;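 further: 0% = vehicle mean plus 3 SD and 100% = vehicle minus no-stimulus blank window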
KCNQ2 W236L pot = rat KCNQ2 W236L mutant potentiation by KCNQ2 potentiators; shares compounds with KCNQ2 enhance; CHO KCNQ2-W236L, automated patch clamp current; 940 compounds, 10% hits; current increase over 3SD of negative controls (%), stronger effect = higher value, % at 25 µM; AID 2558;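 active means current increase at least 3 SD of the untreated controls above them in both duplicate recordings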
* hit, by the source's call; i = inactive; nt = no result given.

SMILES | KCNQ2 inh | KCNQ2 enhance | Kir21 confirm | HEK293 ctr | others
COc1ccccc1N1CCN(C(=O)c2ccc(COc3cccc4c3OC(C)(C)C4)cc2)CC1 | i | nt | nt | nt
Cc1cccc(OCC(=O)Nc2ccccc2N2CCCC2)c1C | i | nt | nt | nt
CCC1CCCCN1Cc1ccc(N)cc1 (stereo not drawn) | i | nt | nt | nt
COc1ccc(C(=O)CSc2nc(C(C)(C)C)nc3ccccc23)cc1 | i | 12.7* | nt | nt | CHO-K1 Tl ctr=-6.7;KCNQ1 pot spec=59.6*;KCNQ2 pot conf=20.5*;Kir2-1 sel=-50.6;KCNQ2 W236L pot=i
COc1ccccc1CNS(=O)(=O)c1ccc2c(c1)CC(C)N2C(=O)C1CCC1 (stereo not drawn) | i | 0.75 | nt | nt
CSCCC(NC(=O)c1ccccc1Br)C(=O)NCc1ccc(F)cc1 (stereo not drawn) | i | 0.1 | nt | nt
O=C1OCCC1Sc1nnc(-c2ccc(F)cc2)n1Cc1ccccc1 (stereo not drawn) | i | 0.99 | nt | nt
COc1ccc(S(=O)(=O)NCC(=O)N(CC(=O)NCC2CCCO2)Cc2ccc(F)cc2)cc1 (stereo not drawn) | i | 0.38 | nt | nt
COc1ccc(-c2csc(NC(=O)c3ccc(C(C)(C)C)cc3)c2C(=O)O)cc1 | i | 6.45* | i | i | CHO-K1 Tl ctr=-19.5;KCNQ1 pot spec=-21.6;KCNQ2 pot conf=-9.1;Kir2-1 sel=-25.3
CCOC(=O)c1ccc(NC(=O)C(C)NS(=O)(=O)c2ccc(OC)cc2)cc1 (stereo not drawn) | i | 5.81* | i | i | CHO-K1 Tl ctr=33.6*;KCNQ1 pot spec=-3.2;KCNQ2 pot conf=-44.0;Kir2-1 sel=-38.6
CCCCCCCCNc1nc(Cl)nc(NCc2ccco2)n1 | i | 0.34 | nt | nt
CC(C)NC(=O)c1ccc(N(Cc2ccc(Cl)cc2)S(C)(=O)=O)cc1 | i | 1.05 | nt | nt
CC(=O)Nc1ccc(C(=S)NCCCO)cc1 | i | 0.01 | nt | nt
Cc1nn(-c2ccccc2Cl)c(Cl)c1/C=N/Nc1cccc(C(=O)O)c1 | i | 5.2 | nt | nt
CCOc1cc(S(=O)(=O)NCc2ccc3c(c2)OCO3)c(C)cc1C | i | nt | 65.0%* | i
CCCOc1cccc(C(=O)NC(=S)Nc2cccc(C(F)(F)F)c2)c1 | i | nt | nt | nt
NS(=O)(=O)c1ccc(CCNCc2ccccc2OCc2ccc(Cl)cc2)cc1 | i | 4.32 | 43.5%* | i
CC(NS(=O)(=O)c1ccc(Br)s1)c1ccccc1 (stereo not drawn) | i | 0.04 | 49.5%* | i
CCn1c(=O)n(CCOC)c(=O)c2c3c(sc21)CCCC3 | i | 0.3 | nt | nt
O=C1CCC(C(=O)N2CCN(c3ccccc3)CC2)CN1CC1CCCCC1 (stereo not drawn) | i | nt | nt | nt
Cc1cc(Cl)c(S(=O)(=O)N2CCCCCC2)cc1OCC(=O)NC1CCCCC1 | i | 25.2* | i | 129.5%* | CHO-K1 Tl ctr=-0.6;KCNQ1 pot spec=-14.1;KCNQ2 pot conf=163.7*;Kir2-1 sel=-33.1;KCNQ2 W236L pot=i
NC(=O)SCC(=O)Nc1cccc(Cl)c1 | i | 7.69* | i | i | CHO-K1 Tl ctr=16.3*;KCNQ1 pot spec=-5.6;KCNQ2 pot conf=12.4*;Kir2-1 sel=-43.8;KCNQ2 W236L pot=i
O=C(O)c1nn(CC(=O)N2CCC(Cc3ccccc3)CC2)c(=O)c2ccccc12 | i | nt | nt | nt
COc1ccccc1/C=C(/CC(=O)NCc1ccccc1)c1nc2ccccc2s1 | i | nt | nt | nt
Cc1cc(C)n(CC(=O)N/N=C/c2cc(Br)cc([N+](=O)[O-])c2O)n1 | i | 6.94* | i | 65.0%* | CHO-K1 Tl ctr=-2.0;KCNQ1 pot spec=-13.1;KCNQ2 pot conf=39.6*;Kir2-1 sel=-26.4;KCNQ2 W236L pot=i
COc1ccc(-c2noc(CSc3nnc(Cc4ccccc4)n3-c3ccc(Cl)cc3)n2)cc1 | i | nt | nt | nt
OCC[C@@H]1C[C@@H](O)[C@H](O)[C@@]2(CCCCO2)O1 | i | 1.55 | nt | nt
